Screening data deposited in PubChem BioAssay by several laboratories.
Sampled rows, rich in hits. Any-hit rate of the full collection: about 1.8%.
Exocytosis inh – LAMP-1 surface exposure blockers, TALL-104 cells – cell-based, flow cytometry, MLPCN library, primary screen. TALL-104 LAMP-1 surface exposure; cells stimulated with thapsigargin and PMA. inhibition, % at 10 µM. actives 0.66% (n = 360,000). AID 651702, 2012;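 active = inhibition above about 55%, limit read from the data; inconclusive = no clear call, values can overlap the other calls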
Myeloid diff MLP – induction of myeloid progenitor differentiation, primary screen, cell-based, flow cytometry, MLPCN library; actives 1% (n = 360,000); AID 624256, 2012; calls only at 10 µM; ER-HoxA9 myeloid progenitors, lysozyme-GFP differentiation;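 active = normalized GFP-positive differentiation at or above the plate's own cutoff, the solvent-only control mean plus 3 SD; inconclusive = no clear call, values can overlap the other calls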;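 note: cells exposed to compound for four days before flow analysis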
GC-A act – GC-A stimulated cGMP production enhancers – HEK293 GC-A cells, cGMP TR-FRET, EC30 ANP, primary screen; 0% at EC30 ANP, 100% saturating ANP; Atrial natriuretic peptide receptor 1 (Homo sapiens), P16066; actives 0.14% (n = 370,000); activation, % at 10 µM; in the data active = activation above about 40%
NPR2 activator – human GC-B receptor activators, primary screen, HEK293 GC-B cells, cGMP TR-FRET, EC30 CNP; Atrial natriuretic peptide receptor 2 (Homo sapiens), P20594; 0% at EC30 CNP, 100% saturating CNP; activation, % at 10 µM; actives 0.11% (n = 370,000); AID 1920062, 2024;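 active = activation at 10 µM reaching about 35% in either raw or pattern-adjusted values, limit read from the data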
Hits are given with their value; - = inactive; ? = inconclusive; . = not tested or not shown; + = active, no number.

SMILES	Exocytosis inh	Myeloid diff MLP	GC-A act	NPR2 activator
C[C@@H](NC(=O)c1ncn2c1c(=O)[nH]c1cccnc12)c1ccccc1	-	-	-	-
COc1cc(C2NCC(c3ccc(Cl)cc3Cl)c3c2[nH]c2ccccc32)cc(OC)c1OC (centres undefined)	-	-	86	-
COc1ccc2nc(NC(=O)c3cccc(N4C(=O)CCC4=O)c3)sc2c1	-	-	54	-
CCC(C)Oc1cc(-c2ccnc(Nc3cccc(Cl)c3)n2)ccn1 (centres undefined)	-	-	-	-
COc1cccc(C(=O)Nc2ccc(-c3nc4ccccc4o3)c(O)c2)c1	-	-	-	-
C=CCNC(=O)CSCc1ccc(Br)cc1	-	+	-	-
CCc1ccc(C(O)c2ncc(-c3cccc(OC)c3)[nH]2)cc1 (centres undefined)	-	-	.	.
CC1(C(=O)NS(=O)(=O)Cc2ccccc2C(F)(F)F)CCN1C(=O)c1cccc(F)c1 (centres undefined)	-	-	-	-
O=C1C(CO)C(CO)C(CO)C1CO (centres undefined)	69	-	-	-
CCN=c1scc(-c2ccc(F)cc2)n1/N=C/c1ccccn1	-	-	-	-
Nc1ccc2ncccc2c1N	-	+	-	-
Clc1ccc(-c2nc3ncccn3c2Nc2ccc3c(c2)OCCO3)cc1	-	-	45	42
O=S(=O)(Cc1ccccc1)CS(=O)(=O)Cc1ccccc1	-	-	-	-
CCCCCCn1c(=O)n2n(c1=O)C[C@]1(OC(=O)NCc3ccco3)CN(S(=O)(=O)c3ccc(C)cc3)C[C@]1(O)C2	-	-	-	-
Cc1c(N=C2N=C(NC(=O)c3cccs3)c3ccccc32)c(=O)n(-c2ccccc2)n1C	-	-	80	-
CC1(C)CC(=O)C2=C(C1)NC(Nc1nc3ccccc3o1)=NC2c1ccccn1 (centres undefined)	-	-	46	-
Cc1c(NC(=O)Nc2ccc(C(C)(C)C)cc2)c(=O)n(-c2ccccc2)n1C	-	-	-	-
CC(C)(C)C1CCC2(CC1)C(Nc1cccc(C(F)(F)F)c1)=NC(=S)N2CC#N (centres undefined)	-	-	-	46
CC(C)CCNC(=O)NC(=O)COC(=O)/C=C/c1cccc([N+](=O)[O-])c1	-	+	-	-
CC(C)N1CCc2c(sc(NC(=O)c3cc(-c4cccs4)nc4ccccc34)c2C(N)=O)C1	76.3	-	.	.
COC(=O)c1c(C(=O)OC)c(-c2cccc(Cl)c2)n2c1CS(=O)(=O)C2	-	+	-	-
Cc1ccc(Cn2c(=O)c3ccccc3n3nc(C)cc23)cc1	-	-	-	36.2
CCOC(=O)c1cc(-c2ccc(/C=C3/C(=O)N(c4ccc(C(=O)O)cc4)N=C3C)o2)ccc1Cl	-	+	-	-
CCOC(=O)c1cc(-c2csc(COc3ccccc3Cl)n2)on1	-	-	63	-
O=C(NCc1ccc(F)cc1F)[C@@H]1CCCN1C(=O)[C@@H]1CCCN1C(=O)c1cccc2ccccc12	-	-	-	-
SMILES	Exocytosis inh	Myeloid diff MLP	GC-A act	NPR2 activator
COc1ccc(CCC(=O)OCc2csc(CC(=O)Nc3ccccc3C)n2)cc1	-	+	-	-
O=C(O)c1ccccc1NN=Cc1ccccc1	60	-	-	-
COc1cccc(/C=N\N2CCN(c3ccc(C)cc3)CC2)c1O	.	.	-	-
CCOC(=O)c1c(CSc2ccccc2)oc2cc(Br)c(O)c(CN(C)C)c12	-	-	-	-
COc1cc2c(cc1OC)CN(C(=O)c1ccc(Cl)c(S(=O)(=O)N3CCCC3)c1)CC2	-	-	-	-
COc1ccc(OC)c(NC(=O)CSc2nc3[nH]c(=O)[nH]c(=O)c3s2)c1	-	-	-	-
CCCN1CCc2c(sc(NC(=S)NC(=O)c3ccccc3)c2C#N)C1	-	+	-	-
O=C(NC1CCCc2ccccc21)C(Cc1ccccc1)NS(=O)(=O)c1cccs1 (centres undefined)	-	-	-	-
COc1cc([C@H]2c3[nH]c4ccccc4c3C[C@H]3C(=O)N4[C@@H](c5cc(OC)c(OC)c(OC)c5)c5[nH]c6ccccc6c5C[C@H]4C(=O)N23)cc(OC)c1OC	-	-	.	.
CC(C)N1CCc2c(sc(NC(=O)c3ccc(S(=O)(=O)N4CCc5ccccc54)cc3)c2C(N)=O)C1	-	+	.	.
COCOCCn1cc(CN2CCS(=O)(=O)N(Cc3ccc(-c4ccc(Cl)nc4)cc3)C(CC(C)C)C2=O)nn1 (centres undefined)	-	-	-	-
Cc1ccccc1NC(=O)Cc1nc(COC(=O)c2ccc(S(C)(=O)=O)c([N+](=O)[O-])c2)cs1	-	+	.	.
